# Data published in PubChem BioAssay (NCATS).
# Results filed as inconclusive are left out. Calls of active or inactive are those of the source. Unless noted, calls follow the shape of the dose curve; as a rule, active = well fitted curve in the direction sought with a large enough effect; inconclusive = small, poorly fitted or top-dose-only effect, or another doubt; inactive = no such curve, though single readings can be large; an effect the other way counts as inactive or inconclusive.
# Columns and labels:
# [1] = target: Cytochrome P450 3A4 (Homo sapiens) (UniProt P08684); test: qHTS Assay for Activators of Cytochrome P450 3A4 (AID 885); also: nearly all actives have a fitted effect of over 65% in size
# Method in brief: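 Quantitative HTS format: compounds preincubated with 20nM human CYP3A4 and Luciferin-PPXE substrate at KM, reaction started by NADPH regeneration, stopped after 60 min, luciferase luminescence read 20 min later.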
# [2] = Confirmation and Secondary Assay for Modulators of Hemoglobin Beta Chain Splicing at IVS2 654 locus (AID 910);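 also: HeLa cells stably carrying EGFP split by mutant beta-globin IVS2-654 intron; per-well total GFP intensity by laser scanning cytometry after 2-day treatment; % of control where 0% means no effect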
# Method in brief: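 Readout: per-well total peak green fluorescence (488 nm ex, 500–520 nm em) from objects 5–250 µm, reflecting correct splicing of an EGFP-654 reporter. Compounds were applied for 2 days at 37 °C to overnight-plated HeLa EGFP-654 cells; controls were DMSO and 500 nM IVS2-654 PNA.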
# [3] = Confirmation and Secondary Assay for Modulators of Hemoglobin Beta Chain Splicing at IVS2 705 locus (AID 930);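 also: HeLa cells stably expressing the EGFP-705 splicing reporter; GFP fluorescence per well restored by corrected splicing of the IVS2-705 intron in EGFP; % of control where 0% means no effect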
# Method in brief: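 Assay measures total GFP intensity per well in HeLa EGFP-705 cells after 2 days with compound; mis-splicing normally truncates EGFP, so fluorescence indicates corrected splicing.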
# [4] = qHTS Assay for Lipid Storage Modulators (AID 1519; calls by dose curve; also: potency is read from the fitted curve at half-maximal effect; as to activity change, negative = inhibition: % is scaled to controls: 0 for no effect and ±100 for the full control effect); conditions: Drosophila S3 cells, BODIPY lipid droplet/cell ratio, laser cytometry, cells loaded with oleic acid
# Method in brief: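 Cells seeded at 5,000 per well were treated with compounds over a concentration series and loaded with oleic acid (400 uM, as added). Lipid droplet fluorescence (488 nm excitation, 500-530 nm channel) was read by laser-scanning cytometry and normalized to 20 uM Triacsin C.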
# [5] = target: Cytochrome P450 2C9 (Homo sapiens) (UniProt P11712); test: qHTS Assay for Inhibitors and Substrates of Cytochrome P450 2C9 (AID 883); also: potency is read from the fitted curve at half-maximal effect; nearly all actives have a fitted effect of over 60% in size
# Method in brief: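 Luminescent read-out of deoxyluciferin hydroxylation, normalized to 57uM sulphaphenazole (AC100). Reaction: 10nM enzyme, 100uM Luciferin-H (equal to KM), 25mM KPO4, 10 min compound preincubation, then 60 min with NADPH regeneration, both at 37C.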
# [6] = target: Cytochrome P450 3A4 (Homo sapiens) (UniProt P08684); test: qHTS Assay for Inhibitors and Substrates of Cytochrome P450 3A4 (AID 884); also: nearly all actives have a fitted effect of over 50% in size; also: potency is read from the fitted curve at half-maximal effect; as to activity change, negative = inhibition: % is scaled to controls: 0 for no effect and ±100 for the full control effect
# Method in brief: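 20 nM human CYP3A4 with 25 uM Luciferin-PPXE (at KM) in 200 mM KPO4, preincubated 10 min with compound; NADPH regeneration started a 60 min RT reaction. Luciferin detected by luminescence, normalized to 57 uM ketoconazole as full inhibition.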
# [7] = target: Cytochrome P450 2C19 (Homo sapiens) (UniProt P33261); test: qHTS Assay for Inhibitors and Substrates of Cytochrome P450 2C19 (AID 899); also: potency is read from the fitted curve at half-maximal effect; nearly all actives have a fitted effect of over 60% in size
# Method in brief: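 Luminescence readout of luciferin formed from 10uM Luciferin-H EGE (KM level) by 5 nM CYP2C19 in 50mM KPO4. 60 min NADPH-driven reaction at 37C after 10 min compound preincubation; data scaled to 57uM ketoconazole inhibition.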
# [8] = target: Cytochrome P450 2D6 (Homo sapiens) (UniProt P10635); test: qHTS Assay for Inhibitors and Substrates of Cytochrome P450 2D6 (AID 891); also: potency is read from the fitted curve at half-maximal effect; nearly all actives have a fitted effect of over 60% in size
# Method in brief: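 Human CYP2D6 (5 nM) with 30 uM Luciferin-ME EGE (at Km) in 100 mM KPO4, compound preincubated 10 min, then NADPH regeneration system for 60 min at room temperature. Luciferin read by luminescence; normalized to 1.43 uM quinidine.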
# [9] = target: Alpha-galactosidase (Coffea arabica) (UniProt Q42656); test: Counterscreen for Glucocerebrosidase Inhibitors: qHTS Assay for Coffee Bean alpha-Galactosidase at pH 4.5 (AID 957);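 also: plate controls were enzyme alone for no effect and no enzyme for full effect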
# Method in brief: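 Coffee bean enzyme (2 nM) with 80 uM 4-methylumbelliferyl alpha-D-galactopyranoside in 50 mM citric acid, 0.005% Tween-20, pH 4.5, 20 min at room temperature; compounds 0.7 nM–77 uM. Stopped at pH 10, fluorescence 365/440 nm; AC50 from Hill fits.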
# [10] = measured here: cell count channel max response
# [11] = measured here: lipid channel max response
# Alpha-galactosidase (Coffea arabica), sequence (Q42656 whole entry, looked up): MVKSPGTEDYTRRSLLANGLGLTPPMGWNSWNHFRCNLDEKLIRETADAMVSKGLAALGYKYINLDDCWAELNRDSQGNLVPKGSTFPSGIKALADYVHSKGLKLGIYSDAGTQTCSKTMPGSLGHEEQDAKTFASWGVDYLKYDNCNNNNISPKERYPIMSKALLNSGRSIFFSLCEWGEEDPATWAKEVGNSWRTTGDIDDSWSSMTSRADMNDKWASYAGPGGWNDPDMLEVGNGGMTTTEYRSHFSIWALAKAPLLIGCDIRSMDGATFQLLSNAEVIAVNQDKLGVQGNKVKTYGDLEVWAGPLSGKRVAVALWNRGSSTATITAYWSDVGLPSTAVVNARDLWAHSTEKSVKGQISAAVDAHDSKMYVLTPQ
# Cytochrome P450 3A4 (Homo sapiens), sequence (P08684 whole entry, looked up): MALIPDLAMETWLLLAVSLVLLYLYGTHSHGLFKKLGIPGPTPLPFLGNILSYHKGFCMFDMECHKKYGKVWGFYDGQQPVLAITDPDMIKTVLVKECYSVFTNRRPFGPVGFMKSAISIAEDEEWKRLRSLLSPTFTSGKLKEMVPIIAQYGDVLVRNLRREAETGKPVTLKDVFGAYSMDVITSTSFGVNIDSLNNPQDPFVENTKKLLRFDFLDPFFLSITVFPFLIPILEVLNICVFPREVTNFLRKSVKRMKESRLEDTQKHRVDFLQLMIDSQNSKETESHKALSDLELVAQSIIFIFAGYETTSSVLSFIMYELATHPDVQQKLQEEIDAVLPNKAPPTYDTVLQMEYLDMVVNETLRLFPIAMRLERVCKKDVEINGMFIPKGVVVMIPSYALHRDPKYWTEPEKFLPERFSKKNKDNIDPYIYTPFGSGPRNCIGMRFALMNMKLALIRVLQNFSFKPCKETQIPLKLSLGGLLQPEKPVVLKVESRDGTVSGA
# Cytochrome P450 2C9 (Homo sapiens), sequence (P11712 whole entry, looked up): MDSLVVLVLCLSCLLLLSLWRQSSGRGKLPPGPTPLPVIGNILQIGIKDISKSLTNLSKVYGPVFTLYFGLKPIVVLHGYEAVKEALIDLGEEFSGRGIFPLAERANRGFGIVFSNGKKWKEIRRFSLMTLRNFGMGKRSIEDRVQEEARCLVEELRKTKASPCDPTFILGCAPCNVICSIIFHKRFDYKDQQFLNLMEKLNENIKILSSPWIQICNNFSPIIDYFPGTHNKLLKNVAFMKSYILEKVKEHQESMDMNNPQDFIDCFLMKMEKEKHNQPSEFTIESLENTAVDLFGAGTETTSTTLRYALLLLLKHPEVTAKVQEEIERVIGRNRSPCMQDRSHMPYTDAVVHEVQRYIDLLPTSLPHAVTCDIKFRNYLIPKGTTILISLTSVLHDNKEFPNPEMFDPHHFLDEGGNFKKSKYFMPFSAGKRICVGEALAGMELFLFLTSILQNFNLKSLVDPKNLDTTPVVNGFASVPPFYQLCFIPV
# Cytochrome P450 2D6 (Homo sapiens), sequence (P10635 whole entry, looked up): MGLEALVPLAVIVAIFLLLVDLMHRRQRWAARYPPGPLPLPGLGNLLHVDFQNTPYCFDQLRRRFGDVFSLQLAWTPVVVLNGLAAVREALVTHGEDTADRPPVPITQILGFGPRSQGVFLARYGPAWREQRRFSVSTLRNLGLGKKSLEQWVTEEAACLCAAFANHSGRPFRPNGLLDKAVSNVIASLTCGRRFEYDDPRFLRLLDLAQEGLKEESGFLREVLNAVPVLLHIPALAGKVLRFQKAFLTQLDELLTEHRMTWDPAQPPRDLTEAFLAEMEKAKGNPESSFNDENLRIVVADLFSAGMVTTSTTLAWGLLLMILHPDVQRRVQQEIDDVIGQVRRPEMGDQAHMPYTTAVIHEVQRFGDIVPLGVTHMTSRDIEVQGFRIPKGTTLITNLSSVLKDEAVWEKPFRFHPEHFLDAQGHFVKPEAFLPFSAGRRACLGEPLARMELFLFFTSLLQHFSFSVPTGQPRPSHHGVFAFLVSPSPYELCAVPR
# Cytochrome P450 2C19 (Homo sapiens), sequence (P33261 whole entry, looked up): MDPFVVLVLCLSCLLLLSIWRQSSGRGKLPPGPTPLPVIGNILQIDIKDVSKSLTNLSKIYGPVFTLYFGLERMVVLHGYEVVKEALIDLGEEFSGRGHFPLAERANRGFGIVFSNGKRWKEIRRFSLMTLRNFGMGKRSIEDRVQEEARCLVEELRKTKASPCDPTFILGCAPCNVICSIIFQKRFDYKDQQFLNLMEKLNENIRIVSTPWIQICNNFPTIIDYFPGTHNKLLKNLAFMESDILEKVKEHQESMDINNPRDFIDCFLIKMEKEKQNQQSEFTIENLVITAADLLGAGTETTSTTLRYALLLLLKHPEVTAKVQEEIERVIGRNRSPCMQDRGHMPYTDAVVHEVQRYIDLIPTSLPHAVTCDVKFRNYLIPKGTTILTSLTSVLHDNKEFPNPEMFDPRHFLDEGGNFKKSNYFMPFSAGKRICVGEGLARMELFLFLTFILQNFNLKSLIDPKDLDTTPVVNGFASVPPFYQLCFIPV
compound,measurement,setting,value
CCC(C)C(=O)O[C@@H]1C[C@@]2(C)C(c3ccoc3)OC(=O)CC23OC2(C)O[C@@]14[C@@]1(C)C(CC(=O)OC)C5(C)CC1(O)C(O)(C5OC(=O)C1(C)OC1C)C(OC(C)=O)[C@@]34O2 (some centres undefined),Potency,[1],inactive
same,Potency,[2],inactive
same,Potency,[3],inactive
same,"activity change, negative = inhibition",[4]; at 57.5 µM (top of the series),5.34% (inactive)
same,max response,[4]; [10],-2.48%
same,max response,[4]; [11],2.6%
COc1cc(CNC(=O)CCCC/C=C\C(C)C)ccc1O,Potency,[5],3.98 µM (active)
same,Potency,[6],7.94 µM (active)
same,Potency,[1],inactive
same,Potency,[7],10 µM (active)
same,"activity change, negative = inhibition",[4]; at 25.7 µM (top of the series),-6.95% (inactive)
same,max response,[4]; [10],-15.8%
same,max response,[4]; [11],-21%
Cc1c(O)c(O)cc2c1CC=C1[C@]3(C)CC[C@]4(C)CC[C@@](C)(C(=O)O)CC4[C@]3(C)CC[C@]12C (some centres undefined),Potency,[6],inactive
same,Potency,[2],inactive
same,Potency,[3],inactive
same,"activity change, negative = inhibition",[4]; at 57.5 µM (top of the series),-4.4% (inactive)
same,max response,[4]; [10],19.2%
same,max response,[4]; [11],14.7%
CCC(CO)NC(=O)C1C=C2c3cccc4[nH]cc(c34)CC2N(C)C1 (centres undefined),Potency,[2],inactive
same,Potency,[3],inactive
same,"activity change, negative = inhibition",[4]; at 57.5 µM (top of the series),10.6% (inactive)
same,max response,[4]; [10],3.07%
same,max response,[4]; [11],18.5%
CNC(Cc1c[nH]c2ccccc12)C(=O)O (centres undefined),Potency,[2],inactive
same,Potency,[3],inactive
same,"activity change, negative = inhibition",[4]; at 57.5 µM (top of the series),4.43% (inactive)
same,max response,[4]; [10],11.7%
same,max response,[4]; [11],20.5%
CNC(=O)Oc1ccc2c(c1)[C@@]1(C)CCN(C)[C@@H]1N2C,Potency,[8],0.631 µM (active)
same,outcome,[9],inactive
same,"activity change, negative = inhibition",[4]; at 25.7 µM (top of the series),-1.12% (inactive)
same,max response,[4]; [10],-3.51%
same,max response,[4]; [11],-6.16%
CC(C)C[C@H]1C(=O)N2CCC[C@@H]2[C@]2(O)O[C@](NC(=O)[C@H]3C=C4c5cccc6[nH]c(Br)c(c56)C[C@H]4N(C)C3)(C(C)C)C(=O)N12,outcome,[9],inactive
same,"activity change, negative = inhibition",[4]; at 25.7 µM (top of the series),-0.675% (inactive)
same,max response,[4]; [10],-7.2%
same,max response,[4]; [11],-5.42%
C[C@]12CCC3C(CC[C@]4(O)CC(O)CC[C@@]34C=O)[C@]1(O)CCC2C1=CC(=O)OC1 (some centres undefined),Potency,[2],inactive
same,Potency,[3],inactive
same,"activity change, negative = inhibition",[4]; at 57.5 µM (top of the series),-3.74% (inactive)
same,max response,[4]; [10],12.5%
same,max response,[4]; [11],11%
C=C1C([C@@]2(C)C(OC(C)=O)CC(=O)O[C@@](C)(COC(C)=O)C2CC(=O)OC)C(OC=O)C(OC(=O)C(OC(C)=O)C(C)CC)[C@]2(C)C(c3ccoc3)CC(=O)C12O (some centres undefined),Potency,[1],inactive
same,Potency,[2],inactive
same,Potency,[3],inactive
same,"activity change, negative = inhibition",[4]; at 57.5 µM (top of the series),-5.86% (inactive)
same,max response,[4]; [10],19%
same,max response,[4]; [11],13.8%
COc1cc2c(cc1OC)[C@@H]1C(=O)c3ccc4oc(C(C)C)cc4c3OC1CO2 (some centres undefined),Potency,[2],inactive
same,Potency,[3],inactive
same,Potency,[4],2.51 µM (active)
same,max response,[4]; [10],-28.2%
same,max response,[4]; [11],-80.9%
COc1cc([C@H]2c3cc4c(cc3[C@@H](O)[C@@H]3COC(=O)[C@H]23)OCO4)cc(OC)c1OC,Potency,[5],1.26 µM (active)
same,outcome,[9],inactive
same,"activity change, negative = inhibition",[4]; at 25.7 µM (top of the series),-6.44% (inactive)
same,max response,[4]; [10],-10.2%
same,max response,[4]; [11],-15%
CN1CC(CNC(=O)OCc2ccccc2)CC2c3cccc4c3c(cn4C)CC21 (centres undefined),Potency,[2],inactive
same,Potency,[3],inactive
same,"activity change, negative = inhibition",[4]; at 57.5 µM (top of the series),7.09% (inactive)
same,max response,[4]; [10],-1.98%
same,max response,[4]; [11],5.84%
